The text below walks through data of PubChem BioAssay AID686978 (National Center for Advancing Translational Sciences (NCATS), 2013).

Several values for one entry are separate records, joined by “and”; a condition that tells them apart may be missing. Equal entries are not always repeated. In all, about 420,000 compounds went through this assay and about 64,000 (15%) were called active. About 27% were inconclusive and are not listed. These entries were drawn from the full list. Unmarked numbers belong to inactive results. Calls follow the shape of the dose curve; as a rule, active = well fitted inhibition curve with a large enough effect; inconclusive = small, poorly fitted or top-dose-only effect; inactive = flat fitted curve, though single readings scatter.
% is scaled to controls: 0 for no effect and ±100 for the full control effect; potency is read from the fitted curve at half-maximal effect.

A short description of the assay: qHTS for Inhibitors of human tyrosyl-DNA phosphodiesterase 1 (TDP1): qHTS in cells in absence of CPT. Also: nearly all actives have a fitted effect of over 55% in size. Conditions: DT40 Tdp1-/- hTDP1 cells, no CPT, ATP luminescence, 48 h; activity change, negative = growth inhibition: at 46.2 µM (top of the series). The essentials:
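Chicken DT40 Tdp1-/- cells complemented with human TDP1, screened without camptothecin (DMSO vehicle only), 400 cells/well. Compounds pin-transferred, cells incubated at 37 °C for at least 48 hr. Growth read as ATP-dependent luminescence (CellTiter-Glo, 30 min at RT).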
In general terms: qHTS replaces the single test concentration by a dilution series.
With `O=C(O)CCC(=O)NCc1ccc2[nH]c3c(c2c1)CCCC3`, the “activity change, negative = growth inhibition” value is -2.01%.

`Cc1cccc2cc(CN(Cc3nnnn3Cc3ccccc3)C3CCCC3)c(=O)[nH]c12`: the Potency was 12.6 µM (active).

Take `Cc1c(C)n2c(SCC(=O)NC3CCCC3)nnc2[nH]c1=O`: the “activity change, negative = growth inhibition” value is -3.76%.

Regarding `CC(C)NC(=O)NNc1c(Cl)cncc1Cl`, the “activity change, negative = growth inhibition” value was 1.9%.

On to `CC(=O)c1c(C)[nH]c(C(=O)NCCCN2CCCC2)c1C`, for which the “activity change, negative = growth inhibition” value is 5.85%.

In the case of `C=CCn1nc(C(=O)OCC)cc1-c1sc(NC(=O)c2ccccc2)nc1C`, the Potency is 20.6 µM (active).

As to `CCNC(=O)c1c(O)c2cccc3c2n(c1=O)CC3`, the Potency was 23.1 µM (active).

For `Cc1cc2cc(CN(Cc3cccs3)Cc3nnnn3CC3CCCO3)c(=O)[nH]c2cc1C` (stereo not given), the Potency is 20.6 µM (active).

As to `O=C(COC(=O)c1cccnc1Cl)Nc1ccc(S(=O)(=O)N2CCOCC2)cc1`, the “activity change, negative = growth inhibition” value is -14.8%.

In the case of `CNC(=O)c1ccc(-c2nc(CN3CCc4ccccc43)c(C)o2)cc1`, the Potency is 20.6 µM (active).

Turning to `COC(=O)C1=CN(Cc2ccc(OC)cc2)C=C(C(=O)OC)C1c1ccc(O)c(OC)c1`, the “activity change, negative = growth inhibition” value was -89.4%.

Regarding `CC(C)(O)C#Cc1ccc(CNC[C@H]2O[C@@H](n3cnc4c(=O)[nH]c(N)nc43)[C@H](O)[C@@H]2O)s1`, the “activity change, negative = growth inhibition” value is 2.14%.

Turning to `COCCCn1c(CCC(=O)O)ccc1-c1ccc(F)cc1`, the “activity change, negative = growth inhibition” value was -4.41%.

Take `CC(C)N(Cc1nnc(-c2ccc(Cl)cc2)o1)C(=O)C1=COCCO1`: the “activity change, negative = growth inhibition” value is -48.1%.

On to `CCn1c(C)c(C)c2cc(C(=O)N3CCN(c4cccc(C)c4C)CC3)ccc21`, for which the Potency was 23.1 µM (active) and 20.6 µM (active).

`O=C(CSc1ccc(-c2ccco2)nn1)NCc1ccc2c(c1)OCO2`: the “activity change, negative = growth inhibition” value was -1.47%.

Turning to `COc1cc(/C=C/C(=O)O)cc(S(=O)(=O)Nc2ccccc2SC)c1OC`, the “activity change, negative = growth inhibition” value was -12.2%.

For `Cc1ccc(NC(=O)CN2CCC(C(N)=O)CC2)cc1[N+](=O)[O-]`, the “activity change, negative = growth inhibition” value is -11.3%.

Take `Cc1c(C(=O)N(Cc2ccccc2)Cc2cccnc2)cnn1-c1ccc(F)cc1`: the “activity change, negative = growth inhibition” value was -12.2%.

`Cc1cccc(CN2CCC(n3nccc3NC(=O)c3ccccc3C)CC2)n1`: the “activity change, negative = growth inhibition” value was 0.0568%.

Take `COCCCN1C(=O)c2ccc(C(=O)OCC(=O)NCc3ccccc3OC)cc2C1=O`: the “activity change, negative = growth inhibition” value is 7.9%.

`COc1ccc(CN2CC(C(=O)NC3CCCCC3)CC2=O)cc1` (stereo not given): the “activity change, negative = growth inhibition” value was 14.2%.

Turning to `Cc1nc2scc(-c3cccs3)c2c(=O)n1N`, the “activity change, negative = growth inhibition” value was -27.9%.

Regarding `Cc1cccc(C)c1NC(=O)C(Cl)C(=O)c1ccccc1` (stereo not given), the Potency is 7.31 µM (active).

In the case of `COC(=O)c1[nH]c2ccc(Br)cc2c1NC(=O)Oc1ccccc1`, the “activity change, negative = growth inhibition” value is 1.63%.

Regarding `Cc1cccc(C(=O)OC(C)CN2CCN(C)CC2)c1` (stereo not given), the “activity change, negative = growth inhibition” value was -23.2%.

Consider `CCC(C)c1ccc(NC(=O)COC(=O)C2CCCC2)cc1` (stereo not given), for which the “activity change, negative = growth inhibition” value was -2.83%.

Take `N#Cc1ccc(-c2ccc3nccn3c2)cc1`: the “activity change, negative = growth inhibition” value is -7.83%.

For `CNC(=S)NNC(=O)c1sccc1OCc1ccccc1`, the “activity change, negative = growth inhibition” value is 4.06%.

Turning to `COC(=O)c1cn(-c2ccccc2)nc1-c1cccnc1`, the “activity change, negative = growth inhibition” value is 0.365%.

For the molecule `Cc1ccc(CNC(=O)C(=O)c2cn(CC(=O)N3CCOCC3)c3ccccc23)cc1`, the “activity change, negative = growth inhibition” value was 13.1%.

With `COc1ccccc1C(=O)NCC(=O)OCC(=O)NNC(=O)c1ccc(Br)cc1`, the “activity change, negative = growth inhibition” value is -3.83%.

Turning to `COc1cccc(-c2cc3nc(NCc4ccccc4OC)n(C)c(=O)c3s2)c1`, the Potency is 20.6 µM (active).

Consider `Cc1ccc(-c2nc(Cn3c(=O)cc(-c4ccccc4)c4c(C)nn(C)c43)c(C)o2)cc1`, for which the “activity change, negative = growth inhibition” value is -4.46%.

For `O=C(CSc1nnc(-c2cccs2)n1-c1ccccc1)NCc1ccco1`, the “activity change, negative = growth inhibition” value was -11.9%.

As for `Cc1ccc(NC(=S)NC(=O)/C=C/c2ccc(Cl)cc2)cc1`, the “activity change, negative = growth inhibition” value is -25.3%.

Regarding `C=CCOC(=O)C1=C(C)N=C2SCCC(=O)N2C1/C=C/c1ccccc1OC` (stereo not given), the “activity change, negative = growth inhibition” value is -1.5%.

Regarding `Cc1cccc(NC(=O)c2cccc(C(=O)Nc3cccc(C)c3C)n2)c1C`, the “activity change, negative = growth inhibition” value was -7.12%.

For the molecule `Cc1cccc(CSc2nnc(NC(=O)CSc3nnc(C)s3)s2)c1`, the “activity change, negative = growth inhibition” value is -17%.

Turning to `CC1(C(=O)NCc2ccc3c(c2)OCO3)CCN1C(=O)Cc1cccs1` (stereo not given), the “activity change, negative = growth inhibition” value is -5.48%.

With `C=CCn1c(SCC(=O)NCc2ccccc2)nnc1-c1cc(Br)ccc1O`, the “activity change, negative = growth inhibition” value was -18%.

Consider `CCOc1ccc(CN2CCC(n3nccc3NC(=O)C3CC3)CC2)cc1CO`, for which the “activity change, negative = growth inhibition” value was 1.56%.

With `O=C(Nc1ccc(NC(=O)c2cccs2)cc1)c1ccc2ccccc2c1`, the “activity change, negative = growth inhibition” value was 1.73%.

For the molecule `CC(CC(=O)O)CC(=O)NNC(=O)c1cccc(Br)c1` (stereo not given), the “activity change, negative = growth inhibition” value was -3.65%.

For `Cc1cc(C)cc(OCC(=O)O/N=C(\N)Cc2ccc([N+](=O)[O-])cc2)c1`, the “activity change, negative = growth inhibition” value was 0.454%.

Turning to `Cc1cccc(NS(=O)(=O)c2cc(Cl)ccc2Cl)n1`, the “activity change, negative = growth inhibition” value was -14.9%.

For `Cc1ccccc1C(=O)Nc1ccc(N2CCCCCC2)cc1`, the Potency is 9.2 µM (active).

As to `O=Cc1cn(CCOc2ccc(F)cc2)c2ccccc12`, the Potency was 11.6 µM (active).

`CSc1nc2nc3c(c(=O)n2[nH]1)CCC3`: the “activity change, negative = growth inhibition” value is -9.07%.

As to `CC(=O)N1CCCc2cc(S(=O)(=O)N3CCC(C(=O)NC4CCCCC4)CC3)ccc21`, the “activity change, negative = growth inhibition” value is -0.0784%.
